# Assay results published in PubChem BioAssay AID1347426 (Functional Genomics Laboratory (NCATS/FGL), 2020).
# Hit rate of the full screen: of about 31,000 sequences, about 1,400 (4.5%) were called active.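 The calls were made as follows: active = median seed-adjusted z-score above 1 or below -1; inactive = the rest.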 Shown is part of a subset that was picked to be rich in actives.
# Assay: Novel Modifiers of Survival Motor Neuron (SMN) Protein: Gene Identification via Genome-wide siRNA Screen;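 also: luminescence tracks full-length SMN protein made from the SMN2 reporter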
# Details: HEK293T SMN2-luciferase reporter, siRNA knockdown, 72 h; actives lie on both sides
# Summary of the method: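 HEK293T cells stably expressing an SMN2 splicing/cDNA-luciferase reporter were reverse-transfected with a druggable-genome siRNA library and read by luminescence at 72 hours; hits defined by MAD score above 1.0 or below -1.0.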
row,Sequence,median seed-adjusted z-score
1,GGACCGGCCUUUUCGAAAATT against SNRNP35,0.172 (inactive)
2,CUUGUCAAGUACGACCUUATT against NINJ1,-0.061 (inactive)
3,GGGUCCCUAUUAUCCAGCATT against BAT3,0.567 (inactive)
4,AGUACUUUGUAUUGGGAUATT against RCE1,-1.19 (active)
5,GUCUACCCAUGGACCCAGATT against HBG1,-0.716 (inactive)
6,GUUCCUACGUGUACAACGATT against DNASE1L1,0.542 (inactive)
7,CACUGAGAAUGCAUCCAAATT against CYP4B1,-0.663 (inactive)
8,CUACGGCUUUGGAGAUAUATT against RECQL,-0.905 (inactive)
9,GCAUCUCUUCUAUGCCGAATT against MATN2,0.275 (inactive)
10,GGAGAACCACAGUUGCUUUTT against IL17RA,-1.29 (active)
11,GCCCUUUACAUACUCUUCATT against IL23R,0.512 (inactive)
12,GCCUUUGCAGGUAUCAGAATT against LYPLA1,0 (inactive)
13,CCUUUACAAAUAACGGAUATT against NHLRC2,0.548 (inactive)
14,CCGUGGUUACAGAAACGUATT against ABHD3,-0.126 (inactive)
15,CGCCCAUUCUUCAAUGUCATT against SIAH1,1.5 (active)
16,CCAUGAUCCUGUGGAUAAATT against HNRNPA2B1,1.33 (active)
17,GAAUGGUCCUAUAUCUCAATT against LARP5,-0.144 (inactive)
18,AGACAAGUAUGUGAGGAAUTT against BTN2A2,-0.0599 (inactive)
19,CAGCAGUUAUGGACCAGUUTT against AMD1,-0.211 (inactive)
20,CCUCAGUGUGGGUAUAAGATT against HIF1A,0.228 (inactive)
21,GAAUGACCAGAGACAUCUATT against INSR,0.172 (inactive)
22,CAAGCGAAUUAACUAUCUATT against GJB3,-0.198 (inactive)
23,GUAGCUCAUUUGUAAGGAATT against ZNF578,-0.808 (inactive)

row,Sequence,median seed-adjusted z-score
1,GAGAGCAACUUAAAGACGATT against ST18,0.0762 (inactive)
2,GGAUCUUCAAAGUCACGAATT against CACNA1B,0.0963 (inactive)
3,CGAGCCCAAGGAACAUGAATT against NKX2-3,-0.2 (inactive)
4,CGAGGACACCCUUAGCAGUTT against ADRA1B,-0.472 (inactive)
5,GCAAGGACCCAACAACCAATT against TTC9,-0.173 (inactive)
6,AGGUAGAAUGGACAAGUGATT against PPP1R11,-0.498 (inactive)
7,CCUCUAACCUUAGAUGAAATT against GTF2E2,-1.32 (active)
8,GAACUUUCCUGUUACCUUUTT against CD81,0 (inactive)
9,ACAUCAAAACACCAGCUUUTT against YBX2,0.362 (inactive)
10,GGCUUGAGUUCAUUCAGAATT against PKN3,0.476 (inactive)
11,CUAUCAAUCCCAGCACUAATT against CDKL3,0.243 (inactive)
12,CCUACUCAAUGUGAUAUAUTT against ADAMDEC1,0.0106 (inactive)
13,CCACUGUCCUGUUUGAGAUTT against FKBP6,-1.12 (active)
14,ACAUUGAACGUCCCACGUATT against TUBA3E,-0.35 (inactive)
15,GGUGCUGAAUGUGGAGUAATT against DNAJC3,0.502 (inactive)
16,CUAUAAUUCCAGAGCAUAATT against KLF5,-0.338 (inactive)
17,GGAUGCGUUUUCUGACAAATT against GPR149,-0.186 (inactive)
18,GUCCGAGUGUGGUUCUGUATT against POU5F1,0.0495 (inactive)
19,GGGAGAACGUGACCAUCUATT against ICAM5,-1 (active)
20,GGAACAAAGACUAAAAACATT against TUBB6,0.63 (inactive)
21,GCAUCUCAAUAUCAACAAUTT against LINGO2,0.123 (inactive)
22,GUCCUAUCACCGUAUCUUATT against SF3B4,-2.56 (active)
23,GCAACUCCAAUGUCAGUGATT against TAF9B,-0.0247 (inactive)

row,Sequence,median seed-adjusted z-score
1,GAAUUUUGAUGGACAAGUUTT against RAG2,0.138 (inactive)
2,CUAUAGCUGUCUCCCAGAATT against PRICKLE2,-1.12 (active)
3,CCAGGGACCAAGAGAAAGATT against RCE1,-1.19 (active)
4,UGUUCAGUCUGGAAUUUCATT against MAP2K1,0.942 (inactive)
5,GAUUGAGAAUUCUAUUGUATT against UTP6,-0.253 (inactive)
6,CGAUCGUCUUCUGAUCAAATT against DPYSL2,-0.569 (inactive)
7,CAGAUUACGUUUAUAAGAATT against ZNF274,0.452 (inactive)
8,CCAAGGAGGUGCACUAUAATT against FHL1,0.574 (inactive)
9,CAAACUUAAAGGUCAGAAATT against WHSC1,1.17 (active)
10,GCUACUUCUCAGUUGCUAATT against NDST4,0.426 (inactive)
11,CCCUGACUGCAACUGCUUUTT against LDLRAD2,-0.459 (inactive)
12,GAAAGGCUUUGACCAAUCUTT against ZNF319,0.256 (inactive)
13,GAAAAGGGAUAACUACGAATT against HIVEP3,0.516 (inactive)
14,GGGCCGAACUGAAAUACGATT against FGD2,0.0293 (inactive)
15,CAACGACUACAGGUCUGUATT against ITGA11,0.496 (inactive)
16,AGAGGUCCUUCAAAACAGATT against ENTPD6,0.438 (inactive)
17,GAACCUACAUCAUCAGUAUTT against GJA1,0.348 (inactive)
18,GGGUCACACUAUUUCGUGUTT against ARIH1,-0.443 (inactive)
19,CCACUCUCAUCAAAUCCGATT against MLL2,-2.11 (active)
20,GGACACCUGUGAACCGCAUTT against ARID3A,-1.11 (active)
21,GCUUCAUUGAGUACGAGAATT against PUF60,2.26 (active)
22,GCUUAUCGGUUGAUCAUCATT against SLC6A4,1.43 (active)
23,GUUCAUCCCUUAUUCGACATT against ZNF215,0.485 (inactive)
